Test results as given in PubChem BioAssay (NCI).
The panel holds about 83,000 compounds, 20% with a hit somewhere; the sample as a whole holds those more often.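 Method: cells in 96-well plates; compound added at one concentration; 48 h incubation; percent growth measured; values under 10 scored active.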 Values without a mark were called inactive. Active and inactive are the calls of the source.

Assays:
Assay in all cases: NCI-60 one-dose screen, 48 h (100 = growth as untreated, 0 = no growth, -100 = all killed)
Conditions in all cases: 10 µM unless noted
[1] = system: NCI-H23 lung
[2] = system: NCI-H226 lung
[3] = system: NCI-H322M lung
[4] = system: HOP-62 NSCLC
[5] = system: NCI-H460 lung
[6] = system: HOP-92 NSCLC
[7] = system: NCI-H522 lung
[8] = system: A549/ATCC NSCLC
[9] = system: 786-0 renal
[10] = system: COLO 205 colon

SMILES	growth [1]	growth [2]	growth [3]	growth [4]	growth [5]	growth [6]	growth [7]	growth [8]	growth [9]	growth [10]
Cc1ccc(-c2nc(SCc3nc4cc(Cl)c(Cl)cc4[nH]3)[nH]c(=O)c2C#N)cc1	99.2%	103%	101%	91.9%	112%	104%	89.1%	93.1%	94.5%	107%
C=C1C(=O)O[C@H]2[C@H]1CC/C(COC(=O)CSCSCC(=O)OC/C1=C/CC[C@@]3(C)O[C@H]3[C@H]3OC(=O)C(=C)[C@@H]3CC1)=C\CC[C@@]1(C)O[C@@H]21	24.6%	-7.99% (active)	79.1%	82.7%	13.6%	-13.3% (active)	-77.8% (active)	72.1%	-6.8% (active)	-65.5% (active)
C=C(C)[C@@H]1CCC[C@]2(C(=O)N3CCN(C)CC3)CC[C@]3(C)[C@@H](CC[C@@H]4[C@@]5(C)CC/C(=N\NC(=O)c6ccncc6)C(C)(C)[C@@H]5CC[C@]43C)[C@@H]12	93.3%	101%	93.7%	96.9%	88%	107%	98.3%	99.5%	93.6%	99.1%
COc1ccc(/C=C(/C(=O)n2cnnn2)c2cc(OC)c(OC)c(OC)c2)cc1	41.8%	40.7%	50.8%	25.6%	12.7%	69.3%	20.6%	29%	35.5%	-3.15% (active)
CCNc1nc(O)c(/C=C2\C=Nc3ncccc32)s1	-7.87% (active)	10.8%	5.83% (active)	-26.5% (active)	2.41% (active)	4.42% (active)	-28.6% (active)	11.1%	3.02% (active)	-33.3% (active)
CC(=O)/C(=C/c1ccc([N+](=O)[O-])cc1)C(=O)c1ccccc1	88.1%	81.5%	100%	79.8%	107%	70.1%	52%	83.6%	92.5%	90%
NC(=O)c1c(NC(=O)c2cccc(C(F)(F)F)c2)sc2c1CCC(=O)C2	-2.9% (active)	34.2%	61.6%	28.2%	5.67% (active)	-45.1% (active)	-37.6% (active)	17%	17.8%	-51.2% (active)
C#CC#CC#CC#CC#CC#CC#CC#CC[C@@H]1OC[C@@H](COC(=O)O[C@@H](C(=O)O[C@H]2C[C@@]3(O)[C@@H](OC(=O)c4ccccc4)[C@@H]4[C@]5(OC(C)=O)CO[C@@H]5C[C@H](O)[C@@]4(C)C(=O)[C@H](OC(C)=O)C(=C2C)C3(C)C)[C@@H](NC(=O)c2ccccc2)c2ccccc2)O1	27.1%	32.3%	23.5%	95.2%	99.7%	42.9%	92.4%	94.7%	16.3%	108%
Cc1ccc(-c2nc(N3CCNCC3)c3oc(-c4ccc(C)cc4)nc3n2)cc1	75.6%	97.6%	47.9%	76.1%	-68.3% (active)	88.9%	76.1%	-83.3% (active)	-92.2% (active)	-81.2% (active)
CCc1ccc(CCC(=O)Nc2ncc(Cc3ccccc3)s2)o1	37.6%	64.3%	54.7%	23%	7.58% (active)	87.8%	-2.33% (active)	32%	41.6%	12.3%
Cc1n[nH]c2ccc(Br)cc2c1=O	98.3%	96.5%	98.7%	93.9%	110%	103%	83.6%	99%	102%	106%
C=CC(=O)Nc1ccc(Oc2nccc(Nc3nnc(-c4ccc(C)cc4)s3)n2)cc1	79.9%	86.2%	98.7%	83.5%	59.9%	72.4%	24.3%	77%	70.8%	100%
CN(C)CCN1C(=O)c2cccc3c(/C=C/CN4C(=O)c5cccc6cccc(c56)C4=O)ccc(c23)C1=O	93.8%	98.7%	84.3%	88.9%	93.7%	94.2%	101%	85.3%	-84.5% (active)	82.1%
CC1C(/C=N/NC(N)=S)C(C#N)(C#N)C1(C#N)C#N (stereo not given)	101%	101%	102%	105%	99.8%	92.9%	99.4%	100%	104%	115%
COc1ccc2c(c1)c(/C(O)=C1\COC(=O)C1=O)cn2Cc1ccc(F)cc1	110%	90.4%	101%	112%	103%	72.1%	73.9%	101%	96.1%	108%
O=C(NNc1cnccn1)c1nc2cc(F)ccc2n2cccc12	25.4%	14.1%	18%	15%	2.78% (active)	34.9%	-2.38% (active)	11.1%	28.6%	7.25% (active)
COc1cccc(-c2cc(-c3cccc(Cl)c3)c(C#N)c(=O)[nH]2)c1	86.7%	91.4%	89.5%	68.5%	78.5%	51.7%	62.2%	70.9%	88.8%	111%
C/C(=N\O)c1ccc(NC(=O)CSc2nnc(-c3cc(-c4ccc(S(N)(=O)=O)cc4)nc4ccccc34)n2-c2ccccc2)cc1	89.6%	80.4%	86.5%	95.5%	67.2%	66%	67.4%	79.5%	72.6%	78.3%
Nc1[nH]c(=S)nc2oc(-c3ccccc3)c(-c3ccccc3)c12	94.5%	107%	105%	86.6%	113%	102%	94.8%	98.1%	103%	121%
CC(C)CCN(CCC(C)C)CC(O)c1cc2c(c3ccccc13)CCCC2 (stereo not given)	56.6%	70.2%	81.4%	85.6%	75.3%	40.2%	56.7%	73.3%	88.8%	60.5%
COc1ccc(-c2n[nH]c(=O)c3nc(NC(=S)Nc4ccc(Oc5ccccc5)cc4)sc23)cc1	99.7%	95.5%	101%	91%	101%	90.1%	68.9%	86.7%	102%	113%
COc1ccc(CCN(CC(=O)N(CC(N)=O)C2CCC[C@@H]2OCc2ccccc2)C(=O)CN(C(=O)CN(CCc2ccc(Cl)cc2)C(=O)CN(C(=O)CN(C)Cc2ccccc2F)[C@H](C)C2CCCCC2)[C@H](C)C2CCCCC2)cc1OC (stereo not given in full)	31.9%	53.5%	40.6%	41.8%	28.3%	10.3%	24.5%	23.4%	44%	-17.4% (active)
CC1(C)CC(=O)c2c(nn(-c3ccc(Br)cc3)c2-c2cn(-c3ccccc3)nc2-c2cccnc2)C1	90.4%	98.4%	93%	81.3%	97.5%	87.2%	85.6%	92.5%	100%	105%
COc1ccc(/C(C)=C(\c2ccc(Cl)cc2)c2ccc(OCCN3CCCCC3)cc2)cc1	57.9%	89.4%	68.8%	68.6%	24.6%	70.3%	78.3%	38.5%	-5.84% (active)	-4.92% (active)
N#Cc1cncc(-c2ccc3ncnc(Nc4cccc(Cl)c4)c3c2)c1	62.4%	69.9%	28.7%	61.5%	75.2%	18.6%	65.2%	62.3%	61.6%	96.6%
O=C(CCCCCCN1CC(=O)N2[C@H](c3ccc(Br)cc3)c3[nH]c4ccccc4c3C[C@@H]2C1=O)NO	53%	80.2%	50.3%	52.2%	44.7%	31.3%	26.9%	80%	89.1%	38.7%
